TDP1 cell noCPT: qHTS for Inhibitors of human tyrosyl-DNA phosphodiesterase 1 (TDP1): qHTS in cells in absence of CPT; DT40 Tdp1-/- hTDP1 cells, no CPT, ATP luminescence, 48 h; Potency, µM (titrated, usually from 46.2 µM), inactives show at the highest dose activity change, negative = growth inhibition, most hits filed as inhibitors; 420,000 tested, 15% active; AID 686978, 2013; note: potency is the fitted concentration of half-maximal effect; nearly all actives have a fitted effect of over 55% in size
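Growth kinetics read by CellTiter-Glo luminescence after ≥48 hr at 37 °C. Cells: DT40 Tdp1-/- stably carrying human TDP1, 400 per well, compound exposure in the absence of CPT (DMSO vehicle).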
IL-1B inflam inh: inflammasome signaling inhibition, IL-1 beta readout; AID 743279; activity change, % at 57.5 µM; 360,000 tested, 4.7% active; THP-1 LPS/ATP IL-1B secretion, AlphaLISA, 16 h; active compounds read low; in the data active = activity change below about -50%; inconclusive = mostly about -30% to -49%
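THP-1 cells pretreated 1 hr with compounds (up to 57.5 uM final), then stimulated with LPS (250 ng/mL final) plus ATP (1.25 mM final); secreted IL-1B measured by AlphaLISA after 16 hr, decreased signal indicating inhibition.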
ELG1 repair inh: ELG1-dependent DNA repair inhibition; 330,000 tested, 2.3% active; HEK293T ELG1-luciferase reporter, luminescence, 16 h; DNA damage induced by 5-fluorouridine; Potency, µM (titrated, usually from 46.1 µM), for the others: at the top dose activity change, negative = inhibition, most hits filed as inhibitors; AID 504467; note: potency is the fitted concentration of half-maximal effect; nearly all actives have a fitted effect of over 55% in size
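Reporter activity after DNA damage by 5-fluorouridine is monitored. Compound-treated cells incubate 16 hr at 37 °C, then ONE-Glo is added for 30 min before luminescence reading.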
Gal4-VP16 FLuc: Gal4-VP16 reporter inhibition counter-screen; Drosophila S2 Gal4-VP16 UAS-luciferase, luminescence, 20 h; Potency, µM (top dose mostly 53.6 µM), inactives show at the highest dose activity, negative = inhibition, usual class: inhibitors; 310,000 tested, 3.5% active;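 note: Gal4-VP16 expression switched on by copper sulfate through the metallothionein promoter; potency is the fitted concentration of half-maximal effect; nearly all actives have a fitted effect of over 50% in size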
RORgamma inh: blocks mouse ROR gamma transcriptional activity | Drosophila S2 Gal4-RORgamma UAS-luciferase reporter, 20 h | 310,000 tested, 5.4% active | Potency, µM (top dose mostly 53.6 µM), without a hit: at the highest dose activity change, negative = inhibition, most hits filed as inhibitors | AID 2551; note: potency is the fitted concentration of half-maximal effect; nearly all actives have a fitted effect of over 60% in size
Target sequence (P51450 whole entry, looked up, the tested form may be a part): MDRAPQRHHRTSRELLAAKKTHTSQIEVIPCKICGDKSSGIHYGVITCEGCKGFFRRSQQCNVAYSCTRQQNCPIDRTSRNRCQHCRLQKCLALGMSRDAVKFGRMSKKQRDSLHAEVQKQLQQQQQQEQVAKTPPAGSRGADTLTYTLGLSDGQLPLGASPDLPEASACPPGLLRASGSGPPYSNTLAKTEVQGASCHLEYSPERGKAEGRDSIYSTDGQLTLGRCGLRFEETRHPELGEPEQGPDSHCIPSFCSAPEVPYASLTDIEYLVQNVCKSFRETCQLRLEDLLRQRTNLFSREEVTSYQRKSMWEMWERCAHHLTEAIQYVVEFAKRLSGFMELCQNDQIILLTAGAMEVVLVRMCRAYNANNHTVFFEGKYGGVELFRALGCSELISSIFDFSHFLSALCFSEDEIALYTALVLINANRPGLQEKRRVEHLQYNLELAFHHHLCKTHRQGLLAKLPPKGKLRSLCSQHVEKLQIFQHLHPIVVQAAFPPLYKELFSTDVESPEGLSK
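Drosophila Schneider cells stably carrying a metallothionein-driven Gal4 DBD–ROR gamma fusion and a UAS-Photinus luciferase reporter were exposed to compound for 1 hr, then induced with copper sulfate (700 uM final) for 20 hr at ambient temperature before luminescence reading.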
DT40 TDP1 CPT: growth inhibition of DT40 Tdp1-/-;hTDP1 cells with camptothecin (screen for TDP1 inhibitors). Potency, µM (doses to about 46.2 µM), without a hit: at the top dose activity change, negative = growth inhibition, usual class: inhibitors. 420,000 tested, 12% active. AID 686979. chicken DT40 Tdp1-/-;hTDP1 cells + 20 nM CPT, ATP luminescence, 48 h; note: potency is the fitted concentration of half-maximal effect; nearly all actives have a fitted effect of over 55% in size
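Chicken DT40 Tdp1-/- cells complemented with human TDP1, 400 cells/well, exposed to compounds plus 20 nM camptothecin for at least 48 h at 37 C; viability read as ATP content by CellTiter-Glo luminescence.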
* hit, by the source's call; ? = inconclusive; / = no result given; [ ] = dose if it differs, or a comment. A selection: hits, their analogues and other compounds. The true share with any hit is near 21%. Unless noted, calls come from the whole dose curve; as a rule, active = well fitted curve in the direction sought with a large enough effect; inconclusive = small, poorly fitted or top-dose-only effect, or another doubt; inactive = no such curve, though single readings can be large; an effect the other way counts as inactive or inconclusive. % is set by controls: 0 for no effect and ±100 for the full control effect.

SMILES | TDP1 cell noCPT | IL-1B inflam inh | ELG1 repair inh | Gal4-VP16 FLuc | RORgamma inh | DT40 TDP1 CPT
COc1ccc(NC(=O)C(C)Sc2nnc3c4c(nc(-c5ccc(OC)cc5)n23)CC(C)(C)OC4)cc1 (stereo not drawn) | 15µM* | -1 | ? | -17% | ? | 21µM*
CCCCCCCCN1C(=O)[C@H](CC(=O)NCc2ccccc2)C[C@@]2(C(=O)OC)CCCCC=C12 | 15µM* | -82* | / | / | / | 16µM*
COc1ccc(NS(=O)(=O)c2ccc3c(c2)N(C(C)=O)CCO3)cc1 | ? | 11 | 0% | -1% | 14% | -19%
Cc1ccc(NC(=O)COc2ccccc2)cc1S(=O)(=O)N1CCCCCC1 | 29µM* | -20 | -25% | / | / | ?
COc1cccc(C(=O)NCCN2C(=O)S/C(=C/c3cccs3)C2=O)c1OC | ? | -25 | 9% | -13% | ? | -25%
Cc1c(-c2ccc(F)cc2)nc(N)c(C#N)c1-c1cccs1 | -9% | 21 | 5% | 0% | ? | -15%
COc1ccc(N(C(=O)C2CCCCC2)S(=O)(=O)c2cccc3cccnc23)cc1 | -24% | -52* | -17% | 0% | 2% | 15%
CC1=C(C(=O)OCC(C)C)C(c2ccccc2Cl)NC(=O)N1C (stereo not drawn) | 13µM* | -15 | ? | 0% | -21% | 8.2µM*
CN(C(=O)c1ccc(NC(=O)Cc2cccc(NC(=O)C3CCCN(C(=O)C4CCCCC4)C3)c2)cc1)C1CCCC1 (stereo not drawn) | ? | 13 | ? | / | / | 21µM*
CSCc1cc(C(=O)NCCN2CCOCC2)c(N)s1 | -9% | 1 | / | / | / | -1%
COC(=O)CSC1=C(C#N)C(c2cccc(OC)c2)CC(=O)N1 (stereo not drawn) | ? | 0 | -8% | 3% | -26% | ?
CC(=O)NC(C)(c1ccccc1)c1nc(-c2cnc3ccccc3c2)cs1 (stereo not drawn) | 15µM* | -6 | / | / | / | ?
O=C(CN1CCCCC1)Nc1ccc(C(F)(F)F)cc1Cl | ? | / | 6% | 0% | 2% | -16%
CC(/C=C/c1ccco1)=N\NC(=O)c1cccc(Cl)c1 | ? | -1 | 18% | 3.5µM* | 4µM* | ?
CS(=O)(=O)N1CCN(C(=O)c2cc(-c3ccncc3)nc3ccc(Cl)cc23)CC1 | ? | -9 | / | 9% | 0% | -13%
CC(C)N(C(=O)[C@H]1C[C@H](CC(=O)NCc2ccco2)C(=O)N2CCc3c([nH]c4ccc(Cl)cc34)[C@]12C)C(C)C | ? | -2 | ? | / | / | ?
O=Cc1c(-[n+]2ccccc2)nc([O-])n1-c1ccccc1 | 18µM* | 16 | 2% | 4% | 0% | ?
C[C@@H]1CN([C@@H](C)CO)C(=O)c2cc(Br)cnc2O[C@H]1CN(C)C(=O)c1ccncc1 | 3% | 38 | / | / | / | 3%
C=CC[C@@](C(C)=O)(C(=O)OC)C(NC(=O)OC)c1ccccc1 (stereo partly drawn) | / | / | / | -11% | -23% | /
O=C(NC(=S)Nc1ccc(F)c(Cl)c1)C1CC1 | -1% | 22 | 10% | 7.1µM* | 5.6µM* | -3%
COc1cccc(C2=NS(=O)(=O)N(C)C(C(=O)Nc3ccccc3SC)=C2)c1 | ? | / | / | / | / | 16µM*
Cc1cccc(NC(=O)c2ccc(CNS(=O)(=O)c3ccc4c(c3)C(C)(C)C(=O)N4C)cc2)c1 | 12µM* | / | / | / | / | 21µM*
C/C(=C\C(=O)Nc1nccs1)c1ccccc1 | -11% | -9 | / | 11µM* | 8.9µM* | -16%
COCCNc1nc(NCCOc2ccccc2Cl)c2sc(-c3ccccc3)cc2n1 | 13µM* | -60* | / | / | / | 9.2µM*
COc1ccc(CN2CCN(Cc3c[nH]c4ccccc34)CC2CCO)cc1C (stereo not drawn) | 9.2µM* | ? | 7% | 0% | ? | 6.5µM*
SMILES | TDP1 cell noCPT | IL-1B inflam inh | ELG1 repair inh | Gal4-VP16 FLuc | RORgamma inh | DT40 TDP1 CPT
CN(CC(=O)Nc1c(Cl)cccc1Cl)C(=O)c1cc2ccccc2cc1O | ? | -6 | 7% | / | / | 0%
Nc1ncc(Br)cc1S(=O)(=O)NCCC(=O)NCCc1ccc(Cl)cc1 | -3% | 16 | -8% | -8% | 12% | -29%
O=C(Nc1nonc1-c1ccc(Cl)cc1)c1ccccc1 | ? | -12 | ? | ? | 11µM* | -3%
O=C(NCCC1CCCCN1S(=O)(=O)c1ccccc1)C(=O)NCc1ccccc1 (stereo not drawn) | ? | 0 | -24% | / | / | ?
Cc1cccc(N2CCN(C(=O)c3ccc(Cl)c(S(=O)(=O)N4CCc5ccccc5C4)c3)CC2)c1C | 15µM* | -10 | ? | 5% | 10%[10 µM] | ?
CN(C)CCOc1ccccc1Cc1ccccc1 (tested in a mixture with another compound) | -22% | / | / | / | / | -21%
CC[C@]12c3[nH]c4cc(CCC(=O)N(C)C)ccc4c3CCN1C(=O)[C@@H](CC(=O)NCCC1=CCCCC1)C[C@@H]2C(=O)N1CCN(C(=O)c2ccco2)CC1 | -22% | 3 | ? | / | / | 4%
CC(C)Nc1cc(C(F)(F)F)nc(-c2ccccn2)n1 | 18µM* | -16 | -4% | 6.3µM* | 1µM* | 18µM*
COc1ccc(N2CC(O)=C(c3n(C)c4ccccc4[n+]3C)C2=N)cc1 | ? | 38 | 7% | 5% | 0% | ?
